# Assay results as given in PubChem BioAssay (NCATS).
# A number with no mark means an inactive call. Records with an inconclusive call do not appear. Where a call stands in place of a potency, no number is given. Active and inactive are the calls of the source. Unless noted, calls come from the whole dose curve.
# How the values were obtained:
# [1] = molecular target: Glucocorticoid receptor (Homo sapiens) (UniProt P04150); test: GR-GFP Redistribution (AID 450;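 active = compounds whose dose series gives a full or clear partial fitted curve of increased nuclear translocation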; note: potency is the fitted concentration of half-maximal effect); settings: U2OS GR-GFP nuclear translocation, laser cytometry, 2 h
# Glucocorticoid receptor (Homo sapiens), sequence (P04150 whole entry, looked up): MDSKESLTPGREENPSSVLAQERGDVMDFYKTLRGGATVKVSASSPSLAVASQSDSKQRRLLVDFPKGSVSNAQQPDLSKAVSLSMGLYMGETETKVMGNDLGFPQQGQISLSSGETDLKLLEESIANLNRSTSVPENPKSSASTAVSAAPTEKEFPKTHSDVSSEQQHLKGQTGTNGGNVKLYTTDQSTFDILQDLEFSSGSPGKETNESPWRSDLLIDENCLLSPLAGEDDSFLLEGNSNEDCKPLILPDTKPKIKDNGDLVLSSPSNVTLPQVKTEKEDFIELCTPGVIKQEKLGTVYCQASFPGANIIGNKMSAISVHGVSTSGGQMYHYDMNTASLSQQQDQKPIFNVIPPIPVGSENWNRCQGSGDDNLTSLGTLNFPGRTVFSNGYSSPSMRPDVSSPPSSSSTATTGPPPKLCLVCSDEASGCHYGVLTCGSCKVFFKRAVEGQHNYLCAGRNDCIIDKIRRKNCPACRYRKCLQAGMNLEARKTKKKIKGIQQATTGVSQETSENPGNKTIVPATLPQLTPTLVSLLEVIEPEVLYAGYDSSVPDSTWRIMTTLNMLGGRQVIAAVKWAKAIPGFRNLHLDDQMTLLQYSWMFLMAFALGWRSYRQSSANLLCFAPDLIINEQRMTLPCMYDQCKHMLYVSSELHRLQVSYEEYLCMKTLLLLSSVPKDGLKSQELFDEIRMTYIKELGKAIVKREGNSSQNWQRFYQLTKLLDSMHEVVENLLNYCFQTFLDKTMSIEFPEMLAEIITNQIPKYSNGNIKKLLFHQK
# [2] = Cell Viability - BJ (AID 421); settings: BJ fibroblast viability, qHTS;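 note: potency is the fitted concentration of half-maximal effect; cells exposed to compound for 40 hours at 37 °C before readout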
# Procedure, shortened: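 Cytotoxicity as drop in intracellular ATP (CellTiter-Glo, 20 min RT) after 40 hr compound exposure of BJ fibroblasts at 37 °C. Titrations scaled between DMSO and 100 uM tamoxifen, Hill-fitted for AC50.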
# [3] = Cell Viability - Hek293 (AID 427;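 active = compounds whose dose-response curve shows a full or clear partial loss of cell viability, called from curve shape rather than a numeric limit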;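 note: potency is the fitted concentration of half-maximal effect; cells exposed to compound for 40 hours at 37 °C before reading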); settings: qHTS
# Procedure, shortened: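 Luminescent ATP content (CellTiter-Glo, 20 min at room temperature) was measured after a 40 hr, 37 °C compound exposure of HEK293 cells. AC50 values came from Hill-equation fits of qHTS concentration-response data normalized to DMSO and 100 uM tamoxifen.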
# [4] = Cell Viability - MRC5 (AID 434); settings: MRC5 lung fibroblast viability, qHTS;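 note: potency is the fitted concentration of half-maximal effect; potency reflects cytotoxicity seen as loss of intracellular ATP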
# Procedure, shortened: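 Decrease in intracellular ATP, quantified by luciferase light output, reflects compound toxicity toward MRC5 cells exposed for 40 hr in complete culture medium. Concentration-response curves, scaled between DMSO and 100 uM tamoxifen, gave AC50 values.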
# [5] = Cell Viability - SK-N-SH (AID 435); settings: SK-N-SH neuroblastoma cell viability qHTS;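 note: potency is the fitted concentration of half-maximal effect; compound exposure lasted 40 h at 37 °C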
# Procedure, shortened: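 Luminescent ATP signal served as the viability read-out after 40 hours of compound treatment of human neuroblastoma SK-N-SH cells. Concentration-response data, scaled between DMSO and 100 uM tamoxifen, gave AC50 values by standard Hill modeling.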
# [6] = Cell Viability - Renal Proximal Tubule (AID 545; active = well fitted curve in the direction sought with a large enough effect; an effect the other way counts as inactive or inconclusive; note: nearly all actives have a fitted effect of over 40% in size); settings: renal proximal tubule cells viability; activity change, negative = cytotoxicity: at 91.7 µM (top of the series) unless noted
# Procedure, shortened: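 Luminescent ATP signal (CellTiter-Glo) served as the viability read-out after 40 hr compound exposure of freshly isolated rat proximal tubule cells at 37 °C. Concentration-dependent ATP loss was fitted with the Hill equation to give AC50.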
# [7] = Cellular Toxicity (caspase-3) HUV-EC-C (AID 656; active = well fitted curve in the direction sought with a large enough effect; an effect the other way counts as inactive or inconclusive); settings: HUV-EC-C cells, caspase-3 activation (apoptosis), vehicle = 0, 100 µM tamoxifen = 100%; series mostly up to 92.2 µM
# Procedure, shortened: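 qHTS; HUV-EC-C, 1000 cells/well; 5 hr settle, 16 hr cmpd, 37°C; Caspase-Glo 3/7, 20 min RT; luminescence. Norm: DMSO = 0%, tamoxifen 100 uM = 100%. Hill-fit AC50.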
# [8] = Cellular Toxicity (caspase-3) N2a (AID 665; active = well fitted curve in the direction sought with a large enough effect; an effect the other way counts as inactive or inconclusive;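 note: compound exposure lasted 16 h at 37 °C before readout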); settings: N2a cells, luminescence, normalized: DMSO 0%, 10 µM staurosporine 100%; series mostly up to 92.2 µM
# Procedure, shortened: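 Caspase-3/7 activation, measured as increased luminescence from aminoluciferin release, is quantified in mouse N2a cells exposed to compounds for 16 h. Values are normalized to DMSO and 10 uM staurosporine, with AC50 derived by Hill modelling.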
# [9] = Cellular Toxicity (caspase-3) Renal Proximal Tubule (AID 667; active = well fitted curve in the direction sought with a large enough effect; an effect the other way counts as inactive or inconclusive;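 note: cells exposed to compound for 16 hours at 37 °C before detection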); settings: renal proximal tubule cells; at 91.7 µM (top of the series) unless noted
# Procedure, shortened: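 AC50 derived by standard Hill fit of concentration-response data, normalized between DMSO basal and 10 uM staurosporine as 100% stimulation. Cells: primary rat kidney proximal tubule, 16 h treatment at 37 °C.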
# [10] = MultiTox-Fluor Cytotoxicity Assay - LYMP1-003 - Live Cells (AID 962; active = well fitted curve in the direction sought with a large enough effect; an effect the other way counts as inactive or inconclusive;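 note: cytotoxic hits lower the live-cell protease signal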); settings: LYMP1-003 lymphoblastoid cells, MultiTox-Fluor live-cell protease fluorescence; series mostly up to 92.2 µM
# Procedure, shortened: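 Acute cytotoxicity is scored as a drop in live-cell protease activity in human lymphoblastoid LYMP1-003 cells after 16 hr compound exposure at 37 C. AC50 values come from Hill-equation modelling of concentration-response data.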
# [11] = Cell Viability - LYMP2-003 (AID 965; active = well fitted curve in the direction sought with a large enough effect; an effect the other way counts as inactive or inconclusive;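 note: cells exposed to compounds for 24 h before reading; nearly all actives have a fitted effect of over 50% in size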); settings: LYMP2-003 lymphoblastoid cell viability; series mostly up to 92.2 µM
# Procedure, shortened: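 Seed 2500 lymphoblastoid cells/well; incubate 5 hr, 37 C; add compounds; incubate 24 hr, 37 C; add CellTiter-Glo, 30 min RT; read luminescence. AC50 from Hill fit.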
# [12] = Cell Viability - LYMP2-008 (AID 980; active = well fitted curve in the direction sought with a large enough effect; an effect the other way counts as inactive or inconclusive;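 note: cells exposed to compound for 24 h at 37 °C; nearly all actives have a fitted effect of over 60% in size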); settings: LYMP2-008 lymphoblastoid cell viability, qHTS; series mostly up to 92.2 µM
# Procedure, shortened: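 Cells seeded at 2500/well and rested 5 hr at 37 C; compounds added over a concentration range and incubated 24 hr at 37 C; CellTiter-Glo added, 30 min at room temperature; luminescence read and AC50 fitted with Hill model.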
# [13] = molecular target: Peroxisome proliferator-activated receptor alpha (Homo sapiens) (UniProt Q07869); test: qHTS assay for small molecule agonists of the peroxisome proliferator-activated receptor alpha (PPARalpha) signaling pathway (AID 651778; active = well fitted curve in the direction sought with a large enough effect; an effect the other way counts as inactive or inconclusive); settings: PathHunter PPARalpha complementation, chemiluminescence, 6 h; max response: active compounds read high
# Peroxisome proliferator-activated receptor alpha (Homo sapiens), sequence (Q07869 whole entry, looked up): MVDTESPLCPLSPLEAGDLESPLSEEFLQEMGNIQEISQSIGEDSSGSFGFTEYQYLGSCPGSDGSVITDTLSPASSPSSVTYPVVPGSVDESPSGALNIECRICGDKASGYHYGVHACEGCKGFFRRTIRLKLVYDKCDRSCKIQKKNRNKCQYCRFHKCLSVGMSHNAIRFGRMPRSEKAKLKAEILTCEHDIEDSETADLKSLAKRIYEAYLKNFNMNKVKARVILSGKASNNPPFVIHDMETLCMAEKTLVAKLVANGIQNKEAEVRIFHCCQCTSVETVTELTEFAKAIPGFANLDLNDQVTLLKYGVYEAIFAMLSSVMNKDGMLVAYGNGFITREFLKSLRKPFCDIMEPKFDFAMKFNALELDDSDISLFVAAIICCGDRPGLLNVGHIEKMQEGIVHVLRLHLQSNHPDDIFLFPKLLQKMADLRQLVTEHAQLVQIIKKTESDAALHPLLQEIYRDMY
# Procedure, shortened: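 Cells plated at 2,000/well and held overnight at 37 C, 5% CO2, then compound added by pin tool for 6 hr; after PathHunter detection reagent and 60 min at room temperature, chemiluminescence from enzyme complementation was read.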
# [14] = Cell Viability - Jurkat (AID 426;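 active = dose-dependent loss of cell ATP signal giving a full or clear fitted curve, ranked by lower potency value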;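 note: potency is the fitted concentration of half-maximal effect; cells exposed to compound for 40 hours at 37 °C before ATP read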); settings: qHTS
# Procedure, shortened: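 Cells of the human T-cell leukemia line Jurkat (E6-1) are seeded at 5000 per well, treated with compound across a concentration range for 40 hours at 37 °C, then lysed with CellTiter-Glo; luminescence reports ATP.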
# [15] = molecular target: Mitogen-activated protein kinase 10 (Mus musculus) (UniProt Q61831); test: JNK3 AlphaScreen Assay (AID 530; active = well fitted curve in either direction with a large enough effect, not every such curve was filed as active;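 note: kinase came from lysate of stimulated human HepG2 cells; signal reports phosphorylation of biotinylated GST-cJun 1-79 at Ser73 with 10 µM ATP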); settings: JNK3 lysate, c-Jun phosphorylation; series mostly up to 57.1 µM
# Procedure, shortened: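 Phosphorylation of biotinylated GST-cJun(1-79) at Ser73 is measured by AlphaScreen proximity luminescence. Enzyme is JNK3 in HepG2 lysates activated with interleukin-1beta and tumor necrosis factor alpha; ATP is 10 uM final.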
# [16] = qHTS assay for environmental chemicals that activate the Aryl hydrocarbon Receptor (AhR) signaling pathway (AID 651777; active = well fitted curve in the direction sought with a large enough effect; an effect the other way counts as inactive or inconclusive; note: nearly all actives have a fitted effect of over 15% in size); settings: 1A2-DRE human hepatoma cells, luciferase, 24 h; activation: active compounds read high
# Procedure, shortened: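 Stable CYP1A2 promoter/DRE-luciferase human hepatoma line treated 24 hr; One-Glo luminescence, 30 min RT.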
# [17] = qHTS assay for small molecule agonists of the antioxidant response element (ARE) signaling pathway measured by Nrf2-dependant transcriptional activity - cell viability counter screen (AID 720653; active = well fitted curve in the direction sought with a large enough effect in the repeat runs; an effect the other way counts as inactive or inconclusive); settings: ARE-bla HepG2 viability, CellTiter-Glo ATP luminescence, 16 h; max response: active compounds read low
# Procedure, shortened: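 ARE-bla HepG2 cells (2,000/well) rested 5 hrs at 37C/5% CO2, then exposed to compounds in DMSO for 16 hrs. Viability was read in the same wells as intracellular ATP by luminescence, 30 min at room temperature after reagent addition.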
# [18] = Validation screen for inhibitors of Lassa infection (AID 463096); settings: Lassa virus infection, cell-based; series mostly up to 46.1 µM
smiles,measurement,setting,value
OC(Cc1ccccc1)(c1ccccc1)C1CN2CCC1CC2 (stereo not given),Potency,[1],> 20.6 µM
OC(c1ccc(Cl)cc1)(c1ccc(Cl)cc1)C(Cl)(Cl)Cl,Potency,[2],> 92 µM
same,Potency,[3],> 92 µM
same,Potency,[4],> 92 µM
same,Potency,[5],> 92 µM
same,Potency,[6],inactive
same,outcome,[7],inactive
same,outcome,[8],inactive
same,caspase-3 activation,[9],1.02%
same,Potency,[10],inactive
same,Potency,[11],inactive
same,Potency,[12],inactive
same,max response,[13],-0.474%
C#CCO,Potency,[2],> 92 µM
same,Potency,[14],> 92 µM
same,Potency,[3],> 92 µM
same,Potency,[4],> 92 µM
same,Potency,[5],> 92 µM
same,outcome,[15],inactive
same,Potency,[6],inactive
same,outcome,[7],inactive
same,outcome,[8],inactive
same,caspase-3 activation,[9],"-11.4% [at 91.7 µM, primary cells freshly taken from rat, solvent-only wells 0%, staurosporine 100%]"
same,Potency,[10],inactive
same,Potency,[11],inactive
same,Potency,[12],inactive
same,activation,[16],1.07%
same,max response,[13],-1.68%
same,max response,[17],-2.39%
CCOc1ccc(-n2c(O)c(C=Nc3ccc(N(CC)CC)cc3)c(=O)[nH]c2=O)cc1,Potency,[1],> 20.6 µM
Nc1ncnc2c1ncn2[C@@H]1O[C@H](COP(=O)(O)OP(=O)(O)OP(=O)(O)OP(=O)(O)OC[C@@H]2O[C@H](n3cnc4c(N)ncnc43)[C@@H](O)[C@@H]2O)[C@H](O)[C@H]1O,Potency,[18],inactive
CC[C@H](CO)NC(=O)[C@H]1C=C2c3cccc4[nH]cc(c34)C[C@H]2N(C)C1,Potency,[1],> 46 µM
same,outcome,[15],inactive
O=c1ccc2cc(O[C@@H]3O[C@@H](CO)[C@@H](O)[C@@H](O)[C@H]3O)c(O)cc2o1,Potency,[1],> 46 µM
same,outcome,[15],inactive
CN(C)CCCO[C@H]1C([C@H](O)CO)O[C@@H]2OC(C)(C)O[C@@H]21 (stereo not given in full),Potency,[18],inactive
CSc1nc(N)c2ncn([C@@H]3O[C@H](COP(=O)(O)OP(=O)(O)O)[C@H](O)[C@H]3O)c2n1,Potency,[18],inactive
Nc1nc(SCc2ccc([N+](=O)[O-])cc2)c2ncn([C@@H]3O[C@H](CO)[C@H](O)[C@H]3O)c2n1,Potency,[18],inactive
CC(=O)[C@@]1(O)CC[C@H]2C3CCC4=CC(=O)CC[C@]4(C)C3CC[C@@]21C (stereo not given in full),Potency,[18],inactive
CC(C)(C)NCC(O)COc1nsnc1N1CCOCC1 (stereo not given),Potency,[18],inactive
C#C[C@]1(O)CC[C@H]2C3CCC4=Cc5oncc5CC4(C)C3CCC21C (stereo not given in full),Potency,[18],inactive
OC[C@H]1CCCN2CCCC[C@@H]12,Potency,[1],> 46 µM
same,outcome,[15],inactive
C=C(C)[C@H]1[C@H]2OC(=O)[C@@H]1[C@]1(O)C[C@H]3O[C@]34C(=O)O[C@H]2[C@]14C,Potency,[1],> 46 µM
Nc1nc(Cl)nc2c1ncn2[C@@H]1O[C@H](COP(=O)(O)OP(=O)(O)OP(=O)(O)O)[C@H](O)[C@H]1O,Potency,[18],inactive
C[C@H]1CC[C@@H]2[C@@H](C)C(=O)O[C@H]3O[C@@]4(C)CC[C@@H]1[C@]32OO4,Potency,[1],> 46 µM
same,outcome,[15],inactive
CN1CCc2cc(Cl)c(O)cc2C(c2ccccc2)C1 (stereo not given),Potency,[18],inactive
CC#C[C@]1(O)CC[C@H]2C3CCC4=CC(=O)CCC4=C3[C@@H](c3ccc(N(C)C)cc3)C[C@@]21C (stereo not given in full),Potency,[18],inactive
C[C@H]1c2cccc(O)c2C(O)=C2C(=O)[C@]3(O)C(O)=C(C(N)=O)C(=O)C(N(C)C)[C@@H]3[C@@H](O)C21 (stereo not given in full),Potency,[18],inactive
